# Test system: PPARa:RXRa (NR concentration 270 nM, RXRa partner concentration 90 nM)
# Assay: PBM binding z-score (relative to random genomic background probes); higher = stronger binding; sequences stand for … in GC…GCGATTGACAGCGTAGAATGAAGG
# How it was run: (§1)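 Antibodies against each partner of ligand-free nuclear receptor dimers (one per run) detected binding on custom Agilent 4×180K protein-binding microarrays after 1 h incubation. The double-stranded probes had 34-nt variable regions carrying direct-repeat seeds, single-nucleotide variants, half-site ablations and random human genomic background sequences. Binding z-scores, from regression-normalized fluorescence, use the random background probes as reference.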
row,Sequence,PBM binding z-score
1,ACTATTAGTTGAGACGAGGACAACCGATAGGTTG,-0.169
2,GGTATTAGTTGAAAGGGCAACCGAATGATTCTCG,2.66
3,CCGACTGGGGCAAGGGTACCATAACGCACAGCCA,1.5
4,CGTCCAAGGTCAGCAGGTCAGTGACAGCGACGTG,4.63
5,CAAGCTAGGTCACGAAAGGTCAAAGTCGAATGAC,6.5
6,TAGCCTAGGTCATGCGGGCCATTATAGTGTCGGC,3.6
7,CAAACTAGGTCACCGGAAGGTCAAAGACCGCATG,6.19
8,TCATATAGGTAAATGCTAGGTGAAAGCCCGATCT,1.4
9,CTCGAAAGGTCGTGCTCAGGCGAGTATACCAAAC,5.03
10,GCTAGTTGGTCAGTAAAAGTTCACACACCGGTCG,1.95
11,CCGACTGGGGCATAAGGTTACCTTAAGCCAGCCC,1.9
12,TAGCCTAGGTCATTCAGGGGCCAGTAAAGAAAGC,3.73
13,CATACTGGGTCAGCTAGGCCAGAGTAGGGACGGC,2.16
14,CAGCCTAGGTCAGTGCCAGTATAGGAGGAACGTT,1.17
15,TCTCGGAGGACACGAAAGGTCAGATCTCGACATC,3.44
16,CAAACTAGGTCAAAGGTCCAAGTCGAGCCAACCA,6.27
17,CAAACTAGGTCCAAGGTCAAAGTCGAGCCAACCA,5.32

# Test system: PPARg:RXRa (NR concentration 180 nM, RXRa partner concentration 90 nM)
# Assay: as above
# How it was run: as §1
row,Sequence,PBM binding z-score
1,CGTCCAAGGTCAAGGTCGGTGAAAGAGACTCGAA,5.34
2,TCTTGTAGATCAATAGAGGTTCAGAAAGTGCGCT,-0.13
3,CCTACTGGGCCAACGTCATTGATCAGTCAAAGCA,0.876
4,AGAACGAGGGCACGCAGAGTTGATAGCAGAGTAG,2.51
5,GCCTATAGGTAATACAAGGTGAAAGTCCGATTGT,0.667
6,TAGCCTAGGTCATTGGGCGAGTATAGTACGCATC,2.65
7,ACAGACAGGTGAGTGAAGGTAACTAAGCTGGACG,0.457
8,TTACCAAGTTGAGCTGAGGTCGTTGATCCAACTC,-0.512
9,TGAGTGAGGTTAAAGATCAGGGAACGTGGCGTCG,3.48
10,CCTCGGAGGACTGAAGGTCAGAGCTGTCCGCTTT,-0.679
11,CCTACTGGGCCACGGTCATTGATCAGTCAAAGCA,2.11
12,GGAACGAGGACATTCGAGTTGATAGCATGGCGAT,0.664
13,CTACCAAGGAGAACAAGGTCGTTGATTACTATTC,0.183
14,TCGAGTAGGTTGGGGGCATTCAGAATGGCGTCGA,0.614
15,CCAGATAGGTGAAAGGTAACTCAGTCTGGTACGC,7.95
16,ACTCGGAGGACAAAGGCCAGAGCTACGCCAGTGA,1.47
17,CAAACTAGGTCAAGTTCAAAGTCGGTTTGTGCCA,8.91
18,GTACCAAGGTGGATAGGTCGTTGATGAGTAGGCG,0.422
19,TCTGCTCGGTCAGTTGGTCAGCTAACGAGCTGCC,-1.22
20,CATACAGTGTCAGCTAGGCCAGAGTAGGGACGGC,0.467
21,CGTCCAAGGACAAAGGTCAGTGAAGAGATGACGG,5.79
22,TCTATTACTTGATTAGGGCAACCGAAACAGCGGA,0.4
23,ACTATTAGTTGAGACGAGGACAACCGATAGGTTG,0.659
24,GGTATTAGTTGAAAGGGCAACCGAATGATTCTCG,3.26
25,CCGACTGGGGCAAGGGTACCATAACGCACAGCCA,4.24
26,CGTCCAAGGTCAGCAGGTCAGTGACAGCGACGTG,3.93
27,CAAGCTAGGTCACGAAAGGTCAAAGTCGAATGAC,7.39
28,TAGCCTAGGTCATGCGGGCCATTATAGTGTCGGC,2.62
29,CAAACTAGGTCACCGGAAGGTCAAAGACCGCATG,9.78
30,TCATATAGGTAAATGCTAGGTGAAAGCCCGATCT,0.799
